# Sampled rows, rich in hits. Any-hit rate of the full collection: about 3.9%.
# TROY NFkB inh: inhibitors of TROY-driven NF-kB signaling, primary screen, Q293 LMP1-TROYcd cells, NF-kB luciferase, uHTS | inhibition, % at 10 µM | AID 1347056, 2019 | actives 0.98% (n = 360,000) | Q293 LMP1-TROYcd NF-kB luciferase reporter, 4 h;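 active means compounds whose plate-normalised and pattern-corrected inhibition of the luciferase reporter signal at the single screening dose is 50% or more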
# Peg3 prom inh: Peg3 promoter-driven luciferase inhibitors, primary screen, cell-based, HeLa, luciferase luminescence; actives 1.7% (n = 360,000); HeLa PEG-Prom luciferase reporter, overnight; inhibition, % at 20 µM; AID 588405, 2011;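 active means inhibition of at least 50% at 20 µM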
# TWEAK Fn14 block: inhibitors of TWEAK-Fn14 signaling, primary screen, luciferase reporter cells, uHTS | TWEAK-stimulated Fn14 reporter cells, luciferase luminescence, 8 h | inhibition, % at 10 µM | actives 2% (n = 360,000) | AID 1159606, 2016; in the data active means inhibition above about 50%
# KKLEB cytotox: cytotoxicity in KKLEB CF airway cells, primary screen, cytotoxicity control for CF NF-kB inhibitor project, cell-based, uHTS, fluorescence assay plates; KKLEB CF airway cells viability, ATPlite luminescence, overnight; active compounds read low; cells stimulated with P. aeruginosa culture filtrate; activity change (cytotoxicity), % at 5 µM; actives 0.36% (n = 360,000);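 active means corrected activity change at or below -50% at 5 µM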
# CF NFkB block: inhibitors of PAF-induced NF-kB signaling, primary screen, cell-based, GFP fluorescence, uHTS. actives 0.86% (n = 360,000). inhibition, % at 5 µM. KKLEB NF-kB-GFP reporter, GFP fluorescence overnight;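 active means at least 50% inhibition at 5 µM, scaled per plate between neutral and stimulator controls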;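 further: PAF is a Pseudomonas aeruginosa culture filtrate used as stimulus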
# HIF-2a inh: HIF-2a reporter inhibitors, primary screen, luminescence, 786-0 RCC cells; inhibition, % at 18.8 µM; 786-0 RCC cells HIF-2a reporter, luciferase luminescence, overnight; actives 0.72% (n = 360,000);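 active means inhibition of the luminescence signal of 40% or more relative to plate controls, in a single-dose primary screen at 18.75 µM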
# A number is an active result; . = inactive; / = no result shown.
SMILES,TROY NFkB inh,Peg3 prom inh,TWEAK Fn14 block,KKLEB cytotox,CF NFkB block,HIF-2a inh
Cn1nnnc1SCc1ccc(C(=O)Nc2nccs2)cc1,.,.,.,.,.,.
O=[N+]([O-])c1ccc(Sc2cc[n+]([O-])c3ccccc23)c([N+](=O)[O-])c1,.,.,77,.,.,.
O=C(c1cccs1)c1ccc(-c2cccs2)s1,.,.,61,.,.,.
COc1ccc(Cl)cc1S(=O)(=O)N(C)CC(=O)NCc1ccc2c(c1)OCO2,.,.,53,.,.,.
COC(=O)c1ccccc1OCCOCCOc1cccc2cccnc12,.,.,.,.,.,.
COc1cc(C(CCN2CCCC2)c2c(OC)cc(OC)c3c(C)cc(=O)oc23)cc(OC)c1OC (centres undefined),.,.,.,.,.,.
CCN(c1ccc(NC(=O)CSCc2c(C)noc2C)cc1)C(C)C,.,.,.,.,.,.
Nc1ccc2c(c1)OC1(CCCCC1)O2,.,.,.,.,.,.
COc1ccc(NC(=O)CSc2nccn2C)cc1S(N)(=O)=O,.,.,.,.,.,.
CCN(CC)S(=O)(=O)c1cccc(NC(=O)CC2CCCC2)c1,.,.,.,.,.,.
Cc1cc(C)n(CC(=O)Nc2cccc(C(F)(F)F)c2)n1,.,.,.,.,.,.
C[C@H](CO)N1C[C@H](C)[C@@H](CN(C)S(=O)(=O)c2cccs2)Oc2ccc(NC(=O)Nc3ccc(C(F)(F)F)cc3)cc2C1=O,.,.,60,.,.,.
Cc1ccc(S(=O)(=O)N2CCC(C(=O)N3CCN(c4ccccn4)CC3)CC2)cc1,.,.,75.5,.,.,.
CCN(C(=O)C1CC1)C1CCS(=O)(=O)C1 (centres undefined),66,.,.,.,.,.
Nc1nonc1-c1nc2ccccc2n1Cc1ccc(F)cc1Cl,54,.,.,.,.,.
CC(C)C[C@H](N)c1nnc(S(=O)(=O)Cc2ccc(F)cc2)o1,/,114,.,.,90,.
Cc1ccc(-c2nc(NC(=O)CSc3nnc4scc(-c5ccccc5)n34)ns2)cc1,52,.,.,.,.,.
CC(C)(C)c1ccc(NC(=O)c2ccccc2)c([N+](=O)[O-])c1,58.0,.,.,.,.,.
NC(=O)[C@H]1CC2(CC(c3cccc(NC(=O)COc4ccc(Cl)cc4)c3)=NO2)CN1C(=O)Cc1ccc([N+](=O)[O-])cc1 (some centres undefined),.,.,65.4,.,.,.
Cc1nc(N2CCN(c3ccccn3)CC2)c2c(C)c(C(=O)Nc3c(F)cc(F)cc3Br)sc2n1,.,.,64.8,.,.,.
COc1ccc(NC(=O)CN(C)CC(=O)Nc2ccc(Cl)cc2[N+](=O)[O-])cc1,.,.,.,.,.,.
CC1(C(=O)NS(=O)(=O)C2CC2)CCCN(C(=O)COc2ccc(Cl)cc2Cl)C1 (centres undefined),.,.,.,.,.,.
Cc1ccc(-n2nnnc2SCC(=O)Nc2ccc3c(c2)OCCO3)cc1C,.,.,.,.,.,.
N#CCC(=O)Nn1c(=S)[nH]c2ccccc2c1=O,.,.,.,.,.,.
CCN(Cc1ccncc1)C(=O)c1cc(COc2c(C)cccc2C)on1,.,.,.,.,.,.
SMILES,TROY NFkB inh,Peg3 prom inh,TWEAK Fn14 block,KKLEB cytotox,CF NFkB block,HIF-2a inh
CCOc1ccc(C(=O)c2cc([N+](=O)[O-])ccc2N2CCOCC2)cc1,.,.,.,.,55,.
COc1cc(/C=N/Nc2ccc(C(=O)O)cc2)cc(OC)c1OC,.,.,.,.,.,.
O=C(Nc1ccccc1[N+](=O)[O-])c1cncc(Br)c1,.,.,103.9,.,.,.
COc1ccccc1-n1c(SCC(=O)N2CCCCC2)nc(O)c(Cc2ccccc2)c1=O,.,97,.,.,.,.
CCC(C)c1ccc(OCC(=O)Nc2cccc(C(=O)Nc3ccc(C(=O)O)cc3)c2)cc1 (centres undefined),.,.,.,.,.,.
Cc1nc2ccc(F)cc2cc1C(=O)Nc1ccc(Cl)c(Cl)c1,.,.,51,.,.,.

# From PubChem
